Test results taken from PubChem BioAssay AID1053173 (Broad Institute, 2014).
Screen size: about 1,500 compounds; about 390 (26%) were called active. These entries were drawn from the full list. Results with a measured potency or affinity are listed apart. Values without a mark were called inactive. No rule for the calls is given here.

target: Histone-lysine N-methyltransferase NSD2 (Homo sapiens) (UniProt O96028); test: NSD2 methyltransferase inhibitors, dose response, biochemical, AlphaScreen, cherry-picked samples (AID 1053173); conditions: NSD2 H4 peptide methylation, 120 min; series mostly up to 10 µM; activity change, negative = inhibition: at the top concentration;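 also: 0% = neutral control wells and -100% = positive control wells on each plate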
Sequence (O96028 whole entry, looked up): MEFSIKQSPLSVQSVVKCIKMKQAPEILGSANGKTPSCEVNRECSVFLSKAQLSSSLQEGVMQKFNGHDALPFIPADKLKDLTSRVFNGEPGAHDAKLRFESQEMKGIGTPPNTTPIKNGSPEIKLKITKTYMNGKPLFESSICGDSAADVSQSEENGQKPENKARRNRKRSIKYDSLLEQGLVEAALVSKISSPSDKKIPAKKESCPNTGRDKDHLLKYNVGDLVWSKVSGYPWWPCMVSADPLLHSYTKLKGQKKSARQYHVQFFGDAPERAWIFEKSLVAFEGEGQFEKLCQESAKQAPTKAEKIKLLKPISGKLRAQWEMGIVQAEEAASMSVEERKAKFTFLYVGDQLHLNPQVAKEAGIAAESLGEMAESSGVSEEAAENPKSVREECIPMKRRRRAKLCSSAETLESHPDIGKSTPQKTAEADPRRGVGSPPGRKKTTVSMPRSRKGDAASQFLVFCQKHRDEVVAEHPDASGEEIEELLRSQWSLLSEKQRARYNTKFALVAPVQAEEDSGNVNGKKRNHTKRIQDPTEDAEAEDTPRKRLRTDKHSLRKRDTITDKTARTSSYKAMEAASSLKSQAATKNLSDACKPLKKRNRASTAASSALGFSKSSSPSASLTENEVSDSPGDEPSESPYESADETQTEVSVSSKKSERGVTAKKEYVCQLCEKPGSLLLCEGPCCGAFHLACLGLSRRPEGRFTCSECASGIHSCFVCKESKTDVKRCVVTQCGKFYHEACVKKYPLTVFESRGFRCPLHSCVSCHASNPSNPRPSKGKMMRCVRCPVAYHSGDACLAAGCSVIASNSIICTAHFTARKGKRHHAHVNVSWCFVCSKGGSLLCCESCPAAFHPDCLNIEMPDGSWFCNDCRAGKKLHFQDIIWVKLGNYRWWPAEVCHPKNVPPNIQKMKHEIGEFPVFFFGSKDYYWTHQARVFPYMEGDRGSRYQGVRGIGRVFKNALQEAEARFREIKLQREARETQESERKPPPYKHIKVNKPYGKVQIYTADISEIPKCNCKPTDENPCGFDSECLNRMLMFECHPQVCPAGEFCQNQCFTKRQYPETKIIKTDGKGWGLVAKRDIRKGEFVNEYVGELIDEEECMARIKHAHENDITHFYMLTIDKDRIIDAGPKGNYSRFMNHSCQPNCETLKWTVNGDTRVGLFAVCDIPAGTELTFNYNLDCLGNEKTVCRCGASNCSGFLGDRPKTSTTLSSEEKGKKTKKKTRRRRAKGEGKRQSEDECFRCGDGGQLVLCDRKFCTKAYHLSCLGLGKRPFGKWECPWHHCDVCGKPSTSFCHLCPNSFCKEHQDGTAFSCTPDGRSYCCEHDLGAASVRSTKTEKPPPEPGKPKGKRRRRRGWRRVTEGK

Row | SMILES | activity change, negative = inhibition [%]
1 | COc1ccc2c(c1)Cc1sc(NC(=O)c3cccnc3)nc1-2 | 4.51
2 | Cc1ccc(N2CN=c3s/c(=C\c4ccccn4)c(=O)n3C2)cc1 | -0.608
3 | Cc1c(-c2cccc(Cl)c2)nc2ccccc2c1C(=O)OC/C(O)=C(\C#N)c1nc2ccccc2[nH]1 | -3.82
4 | COc1ccc(C=C(c2nc3ccccc3s2)c2nc3ccccc3s2)cc1O | -9.17
5 | O=C(NC1CCCc2ccccc21)c1ccccc1OC(F)F (configuration not stated) | 0.349
6 | O=C1Nc2ccc(S(=O)(=O)NCc3ccco3)c3cccc1c23 | 0.667
7 | COc1ccc(NC2CCCN(C(=O)c3ccccc3N3CCOCC3)C2)cc1OC (configuration not stated) | -0.733
8 | Cn1c(NNC(=O)c2c(F)cccc2F)cc(=O)n(C)c1=O | 6
9 | Cc1[nH][nH]c(=O)c1C(c1ccc(-c2ccccc2C(=O)O)o1)c1c(C)[nH][nH]c1=O | -9.78
10 | Nc1nonc1-c1nc2ccccc2n1CC(=O)N/N=C/c1ccc(-c2ccccc2C(=O)O)o1 | -10.2
11 | O=C(CSc1n[nH]c(-c2ccncc2)n1)Nc1ccc(Cl)c(Cl)c1 | -5.23
12 | Cc1ccc(-c2ccc(/C=N/NC(=O)CN3CCOCC3)o2)cc1[N+](=O)[O-] | -0.384
13 | Cc1nnc(N/N=C\c2ccc(-c3cccc(C(=O)O)c3)o2)n1N | 1.17
14 | O=C(CCN1CCOCC1)NCC1COc2ccccc2O1 (configuration not stated) | 4.15
15 | COc1cc(CC(=O)NCC2COc3ccccc3O2)cc(OC)c1OC (configuration not stated) | 4.11
16 | COc1cc(C(=O)NC2CCCc3ccccc32)cc(OC)c1OC (configuration not stated) | -3.18
17 | CN(C)/C=C1\C=C2C(=O)c3ccccc3N2C1=O | -11.9
18 | Cc1c(C)c2cc(Cl)c(O)c(CN(C)C)c2oc1=O | -4.88
19 | Nc1nonc1C(=O)NCCNC(=O)c1ccccc1F | 4.89
20 | O=C(Nc1cccnc1)c1ccc(COc2ccccc2Cl)o1 | -3.23
21 | CNc1ccc(Br)cc(C(=O)/C=C/c2ccc(OC)cc2)c1=O | -11.9
22 | O=C(CCc1nnc(CCCCc2ccccc2)o1)NC1CCCC1 | 0.963
23 | Cc1ccc(-n2nc(C(=O)NCc3ccc(C)o3)c3c4ccccc4n(C)c3c2=O)cc1 | -0.692

Row | SMILES | activity change, negative = inhibition [%]
24 | CC(C)(C#N)NC(=O)C1CCCN1S(=O)(=O)c1ccc2ccccc2c1 (configuration not stated) | -3.31
25 | Cc1ccc2cccc(NC3OC(=O)c4ccccc43)c2n1 (configuration not stated) | -5.91
26 | COc1cc(C(=O)Nn2c(O)c(C3=c4ccccc4=NC3=O)sc2=S)ccc1O | 1.57
27 | CN1CCN(c2ccc(NC(=O)COc3ccc4ccccc4c3)cc2)CC1 | 6.91
28 | CC(=O)N1CCN(c2ccccc2NC(=O)c2ccc3ccccc3c2)CC1 | 4.94
29 | COc1c(F)c(F)c(C(=O)Nc2cccc(Cl)c2N2CCOCC2)c(F)c1F | -1.41
30 | Nc1c2c(=O)oc(-c3ccccc3)cc2nn1-c1ccccc1 | 0.608
31 | Cc1ccccc1-c1ocnc1C(=O)Nc1ccccc1NC(=O)c1ccccn1 | -3.59
32 | O=C(N/N=C/c1cc2c(cc1[N+](=O)[O-])OCO2)c1ccccn1 | 1.47
33 | O=C(Nc1cccc(C(F)(F)F)c1)c1cc(-c2ccco2)on1 | -0.125
34 | Cc1cccc(N2CCN(S(=O)(=O)c3c(C)nc4scc(C)n4c3=O)CC2C)c1 (configuration not stated) | 4.46
35 | O=C(Nc1cc(S(=O)(=O)Nc2ccccc2F)ccc1Cl)c1ccc(F)cc1F | -4.71
36 | CC1CC(C)CN(C(=O)C2CCN(S(=O)(=O)c3cccs3)CC2)C1 (configuration not stated) | -1.91
37 | Cn1c(=O)c2c(nc(CN3CCc4ccccc4C3)n2CCc2ccccc2)n(C)c1=O | -0.06
38 | Cc1ccccc1-n1nc(C)c2c1N=C1C(Cl)=CC(Cl)=CN1C2c1ccc(C(=O)O)cc1 (configuration not stated) | -5.97
39 | CC(C)N(Cc1ccccc1)C(=O)C1CCCN(c2ncnc3c2nc2n3CCCCC2)C1 (configuration not stated) | -1.45
40 | COc1ccc(NC(=O)c2ccc(F)c(F)c2)c2ccccc12 | 2.95
41 | c1ccc(-c2cc(-c3ccccc3)n3ncnc3n2)cc1 | -0.881
42 | COCCNC(=O)Cc1c(C)c2c(cc(C)c3c(C)coc32)oc1=O | -2.39
43 | CC1CCN(C(=O)CN(Cc2ccc(Cl)cc2)S(C)(=O)=O)CC1 | -3.55
44 | CCc1ccccc1NC(=O)CSc1nc2n[nH]c(C)c2c(=N)n1-c1cccc(OC)c1 | 0.33
45 | CC(NC(=O)COC(=O)c1ccc([N+](=O)[O-])s1)c1ccccc1 (configuration not stated) | -0.22
46 | CSc1ccccc1NC(=O)CN(C)C(=O)COc1ncnc2ccccc12 | 4.86

Row | SMILES | activity change, negative = inhibition [%]
47 | COCCOC(=O)C1=C(C)NC(C)=C(C(=O)OC(C)C)C1c1cccc([N+](=O)[O-])c1 (configuration not stated) | -0.917
48 | Nn1cnnc1N/N=C\c1ccc(-c2ccccc2[N+](=O)[O-])o1 | -6.2
49 | Cc1nnc(N/N=C/c2ccc(-c3ccccc3F)o2)n1N | -3.53
50 | CC(C)c1ccc(NC(=S)N2CCCC(c3ccc(F)cc3)=N2)cc1 | 6.21
51 | Cc1ccc(NC(=S)N2CCC(NC(=O)c3cccc(F)c3)CC2)cc1 | 4.83
52 | COc1ccc(S(=O)(=O)N2CCCC(C(=O)NCCCn3ccnc3)C2)cc1OC (configuration not stated) | -0.379
53 | CC1CN(c2nc3c(c(=O)n(Cc4ccc(Cl)cc4)c(=O)n3C)n2C)CC(C)O1 (configuration not stated) | 0.136
54 | O=c1c2c(n3cnnc3n1-c1ccccc1)-c1ccccc1CC21CCCC1 | 0.452
55 | N#Cc1cc(-c2ccccc2)nnc1Oc1ccccc1Cl | -2.46
56 | CCN(CC)S(=O)(=O)c1ccc(-c2cn3cc(Cl)ccc3n2)cc1 | 4.2
57 | COc1ccc(C(=O)N(Cc2cccs2)C2CCS(=O)(=O)C2)cc1 (configuration not stated) | -0.94
58 | CCOC(=O)Nc1cc(C(=O)OC)ccc1C | -1.18
59 | Cc1cc(C(=O)COc2cccc(-n3cnnn3)c2)c(C)n1-c1ccccc1 | -0.173
60 | O=C(Nc1ccc(Br)cc1)c1ccc(-n2cnnn2)cc1 | -2.68
61 | O=C(C1CC1)N1CCc2[nH]c3ccccc3c2C1 | -2.06
62 | C=CCn1c(N)c(C(=O)NCC2CCCO2)c2nc3ccccc3nc21 (configuration not stated) | 2.42
63 | COc1ccccc1NC1C=CS(=O)(=O)C1 (configuration not stated) | -0.449
64 | CC1CCCC(C)N1C(=O)COC(=O)c1ccc([N+](=O)[O-])o1 (configuration not stated) | -9.53
65 | COc1ccccc1NC(=O)c1ccccc1NS(=O)(=O)N1CCCC1 | -2
66 | CCN1CCc2nc3ccccc3c(C(=O)Nc3ccc(NC(C)=O)cc3)c2C1 | -11.6
67 | O=C1ON=C(c2ccccc2)/C1=C/c1ccc(O)cc1 | -0.931
68 | Nc1nc(Nc2ccccc2F)nc(NCCO)c1[N+](=O)[O-] | 2.06
69 | CCCCn1c(=O)[nH]c2nc3cc(N)ccc3nc2c1=O | 0.883

Row | SMILES | activity change, negative = inhibition [%]
70 | COc1ccc(C(=O)NCc2nnc(SCC(=O)Nc3cc(C)cc(C)c3)o2)cc1OC | -0.567
71 | COc1ccc(/C=N/Nc2nnc(C)n2N)cc1OC | -5.85
72 | Cc1nnc(N/N=C/c2ccccc2O)n1N | 0.875
73 | CN(C)S(=O)(=O)c1ccc(NC(=O)CCNC(=O)c2ccco2)cc1 | 3.08
74 | CC(=O)c1cccc(NC(=O)CC2CCCC2)c1 | -1.9
75 | Cc1nc2ccc(S(=O)(=O)N3CCCCC3)cc2s1 | -1.08
76 | CC(=O)NCCN1C(=O)C2C3c4ccccc4C(c4ccccc43)C2C1=O (configuration not stated) | 4.66
77 | CCOC(=O)c1sc2nc(C)nc(NC3CCC(O)CC3)c2c1C (configuration not stated) | 0.285
78 | CCCCC(=O)OCc1cn(-c2ccc(Cl)cc2)nn1 | -2.69
79 | Cc1cccc(NC(=O)C2CCN(C(=O)NCc3ccccc3)CC2)c1C | 2.02
80 | CN1C(=O)C(CCC(=O)O)NC1=S (configuration not stated) | -0.941
81 | Cc1cccc(NC(=O)CSCC(=O)NCc2cccc(C(F)(F)F)c2)c1 | -1.1
82 | O=C(O)c1cc(-c2ccco2)nn1-c1ccc(Cl)cc1 | -13.9
83 | O=C(NCCCO)c1ccc2nc(-c3ccco3)c(-c3ccco3)nc2c1 | -10.6
84 | O=C1CCN(Cc2ccccc2)N1 | 7.16
85 | COc1ccc2c(c1)Cc1sc(NC(=O)c3cccs3)nc1-2 | -6.4
86 | COc1ccc(C(=O)OCC(=O)Nc2c(C)n(C)n(-c3ccccc3)c2=O)cc1 | 5.18
87 | O=Nc1ccc(O)c2ncccc12 | 1.26
88 | Cc1ccc(C#N)c(SCc2ccccc2F)n1 | -0.897
89 | O=c1[nH]c(NCCO)c(N=Cc2ccccc2)c(=O)[nH]1 | 0.744
90 | COc1ccc(C2CCc3cc4c(cc3C2=NOC(C)=O)OCO4)cc1OC (configuration not stated) | -3.53
91 | Cc1cc(C)n(CC(O)COc2c(C)cccc2C)n1 (configuration not stated) | 0.908
92 | O=C(CN1CCOCC1)NCCNC(=O)CN1CCOCC1 | 1.46

Row | SMILES | activity change, negative = inhibition [%]
93 | CCNC(=O)C1(C)CCCN(C(=O)c2ccc3ccccc3n2)C1 (configuration not stated) | 2.47
94 | NC(=O)COC(=O)c1ccc(Cl)c(S(=O)(=O)N2CCN(c3ccc(F)cc3)CC2)c1 | -3.71
95 | COc1cc(NC(=O)c2ccccc2)c(OC)cc1NC(=O)CSc1[nH]c(=O)cc(C)c1C#N | -2.43
96 | Cc1ccc(CC(=O)Nc2nncs2)cc1 | -3.28
97 | CCc1sc(C(=O)Nc2nc(C)cs2)cc1C | -1.21
98 | Cc1ccc2cccc(OCc3ccc(Br)cc3)c2n1 | 0.04
99 | CC(Nc1ccc2ccccc2c1)C(=O)N/N=C/c1ccncc1 (configuration not stated) | 1.12
100 | Cc1sc2nc[nH]c(=S)c2c1-c1ccccc1 | -1.69
101 | O=c1[nH]nc(Br)c(=O)n1C(c1ccccc1)c1ccccc1 | 1.07
102 | O=C(CSc1nccn1-c1ccc(F)cc1)NCc1ccc(F)cc1 | -0.835
103 | Cc1cccc2c(=O)c(C(=O)NCc3ccc(F)cc3)c[nH]c12 | -0.748
104 | CN(Cc1nc2ccccc2c(=O)[nH]1)C(=O)c1cc2c(s1)CCCCC2 | 3.16
105 | O=C(O)COc1ccccc1/C=N/Nc1ccc(S(=O)(=O)Nc2ccc(Cl)cc2)cc1[N+](=O)[O-] | -8.28
106 | O=C(Nc1ccccc1C(=O)O)c1cncc(Br)c1 | -1.11
107 | O=C(/C=C/c1ccco1)N(c1ccccn1)c1ccccn1 | -13.1
108 | COc1ccc(CCC(=O)Nc2ccc(S(=O)(=O)Nc3nccc(C)n3)cc2)cc1 | -0.912
109 | Cc1cc(NS(=O)(=O)c2ccc(NC(=O)CSc3nnc(-c4ccncc4)n3Cc3ccco3)cc2)nc(C)n1 | -1.22
110 | O=C(NNC(=S)Nc1ccccc1)c1ccco1 | 1.83
111 | Cn1c(N)c(C#N)c2c(c1=S)CSC(C)(C)C2 | -1.03
112 | CCN(C(=O)/C=C/c1ccc2c(c1)OCO2)c1ccccc1 | 4.24
